Out of some 52,000 compounds screened, about 4,300 (8.3%) were called active. Rule as the data show it: active = survival mostly below about 52% (no sharp cut-off); inactive = mostly above about 56%. Only a selection was taken, and actives are over-represented in it overall.

This test has as its system DeltatarO mutant. Kind of test: growth inhibition of S. aureus wild type versus tarO mutant, primary screen, teichoic acid synthesis inhibitors, RN4220, OD600 (AID 463173). To be noted: OD600, 18 h, stronger effect = lower value, screened at 18.75 µg/mL (by protocol).
In the case of `COC(=O)c1ccc(Cn2c(SCC(=O)N(C)c3ccccc3)nc3ccccc32)cc1`, the survival was 60% (inactive). Then `COc1cc2nc(NCCc3cccc(C)c3)n3nc(-c4ccccc4)nc3c2cc1OC`, with 59% (inactive).

As to `CN(C)c1ccc(CNC(=O)c2cc3cc(S(=O)(=O)N4CCCCC4)ccc3n2C)cc1`, the survival is 8% (active). Take `CCN(CC)C(=O)CSc1nc(-c2ccc(C)cc2)nc2c1Cc1c(CO)cnc(C)c1O2`: the survival is 39% (active). Then `CCOc1ccc(NC(=O)c2c(NC(=O)Cc3ccccc3)sc3c2CCC(C)C3)cc1` (configuration not stated), with 46% (inactive); and `CCS(=O)(=O)c1c(Nc2cc(C)ccc2C)sc(C(=O)c2ccccc2)c1N`, with 90% (inactive); and `Cc1ccccc1CN1C(=O)C2(c3ccccc31)N(c1ccccc1)C(=O)CS2(=O)=O` (configuration not stated), with 124% (inactive).

For `Cc1ccc(Sc2c(C)nn(C(=O)c3ccc(Cl)cc3)c2C)cc1`, the survival is 19% (active). For `O=C1N(Cc2ccccc2Cl)c2ccccc2C1(O)c1c[nH]c2ccccc12` (configuration not stated), the survival is 64% (inactive). In the case of `Cn1c(NN)nc2c(c1=O)C1(CCCC1)Cc1ccccc1-2`, the survival is 59% (inactive).

As for `Cc1cc(C)c(O)c(N)c1`, the survival is 39% (active). Then `CC(=O)Nc1ccc(NC(=O)c2cc(CN3CCCC3)on2)cc1`, with 96% (inactive); and `COc1cccc(CNC(=O)Cn2nc(N3CCN(c4ccccc4OC)CC3)ccc2=O)c1`, with 86% (inactive).

In the case of `CCOc1ccc(CCNC(=O)CCCc2cc(-c3ccc(OCC)cc3)on2)cc1`, the survival is 92% (inactive). As for `O=C(Nc1ccc(F)cc1)N1CCCC(c2nc3c(nnn3Cc3ccccc3Cl)c(=O)[nH]2)C1` (configuration not stated), the survival is 88% (inactive).

Take `Cc1cccc(C(=O)NCCc2nc3ccccc3n2Cc2ccc(Cl)cc2)c1`: the survival was 79% (inactive). Then `CCn1c(N2CCN(C(=O)Nc3ccc(Cl)c(C(F)(F)F)c3)CC2)nc2ccccc21`, with 0% (active); and `O=C(CSc1nc(-c2cccc(Cl)c2)nc2cc(=O)[nH]n12)Nc1ccccc1`, with 71% (inactive). Then `COCCNC(=O)C1CCN(C(=O)c2cc3sccc3n2Cc2ccc(Cl)cc2)CC1`, with 110% (inactive); and `COc1ccc(NC(=O)C(=O)Nc2ccc3nc4n(c(=O)c3c2)CCCCC4)c(OC)c1`, with 84% (inactive). Then `O=C1CC(c2nc(-c3cccc(Cl)c3)no2)CN1c1ccc2c(c1)OCCO2` (configuration not stated), with 144% (inactive); and `COc1ccc(CCNC(=O)Cn2c(=O)nc(-c3ccccc3)c3cc(Cl)ccc32)cc1OC`, with 94% (inactive).

As for `CCOc1ccc(Nc2ncnc3onc(-c4ccc(Cl)cc4)c23)cc1`, the survival is 38% (active). On to `CCOc1ccc(-n2c(=O)c3c(C)c(C)sc3n(Cc3ccccc3C)c2=O)cc1`, for which the survival was 85% (inactive). The result for `CC(=O)c1cccc(NC(=O)c2cc(-c3ccc(Cl)s3)nc3ccccc23)c1` reads 77% (inactive); that for `O=C(c1ccccc1Cl)N1CCCCC1CCN1CCCCC1` (configuration not stated), 100% (inactive); that for `Cc1ccc2oc(C(=O)Nc3sc4c(c3C(=O)NCC3CCCO3)CCC4)cc(=O)c2c1` (configuration not stated), 79% (inactive). Then `Cc1ccc2[nH]c3c(=O)n(CC(=O)N(C)Cc4ccccc4)ncc3c2c1`, with -1% (active). Then `Cc1nc2c(Cl)cc(Cl)cc2[nH]1`, with 88% (inactive); and `Cc1c(C)c2cc3c(c(C)c2oc1=O)OCN(CCc1ccccc1)C3`, with 77% (inactive). As for `Clc1ccccc1-c1nnc(SCc2nc(-c3ccccc3)no2)n1-c1ccccc1`, the survival is 52% (inactive). `COc1ccc(C2C3C(=O)N(c4ccccc4)C(=O)C3ON2c2ccccc2)cc1` (configuration not stated): the survival was 106% (inactive).

With `CCC(=O)N1c2ccc(S(=O)(=O)CCC(=O)NCc3cccc(OC)c3)cc2CC1C` (configuration not stated), the survival is 102% (inactive). The result for `O=C(C1CCC(CNS(=O)(=O)c2cccs2)CC1)N1CCN(c2ccc(Cl)cc2)CC1` (configuration not stated) reads 60% (inactive); that for `COc1ccc(CNC(=O)CCS(=O)(=O)c2cc3c4c(c2)CCN4C(=O)CC3)cc1OC`, 66% (inactive). Then `COc1ccc(OC)c(NC(=O)c2nc(SCc3ccc(F)cc3)ncc2Cl)c1`, with 77% (inactive); and `COc1ccc(N2CCN(C(=O)CS(=O)(=O)c3cccc4nsnc34)CC2)cc1`, with 107% (inactive). Then `Cc1ccc(CCNC(=O)CCCn2nc(C)c3c(C)n(-c4ccccc4)nc3c2=O)cc1`, with 87% (inactive); and `Cn1nc(-c2ccc(N3CCCCC3)c(NC(=O)c3ccc(Cl)cc3)c2)c2ccccc2c1=O`, with 66% (inactive). In the case of `Cc1cc(OCC(=O)N2CCC(c3nc4ccccc4s3)CC2)ccc1Cl`, the survival is 23% (active). For `O=c1cc(Nc2cccc(Br)c2)[nH]c(=O)[nH]1`, the survival was 68% (inactive). Then `COc1cccc(/C=C/C(=O)Nc2ccc3nc(N4CCN(C)CC4)cc(C)c3c2)c1OC`, with 79% (inactive); and `CCCCOC(=O)c1ccc(NC(=O)c2cc(=O)c3ccccc3o2)cc1`, with 57% (inactive); and `CCCCSCCCNC(=O)c1cn(CC)c2ccc(S(=O)(=O)N(C)C3CCCCC3)cc2c1=O`, with 24% (active).

In the case of `Cc1ccc(NC(=O)c2c(C)cc(C)nc2SCC(=O)Nc2ccc(Br)cc2)cc1`, the survival was 40% (active). On to `CCc1ccc(CNC(=O)Cc2ccc(NC(=O)N3CCSc4ncccc43)cc2)cc1`, for which the survival was 94% (inactive). With `Cc1ccc(C)c(CN2C(=O)c3ccccc3Sc3ccc(C(=O)NCc4ccco4)cc32)c1`, the survival was 17% (active). For the compound `C=CCNC(=O)Cc1c(O)c2ccccc2[nH]c1=O`, the survival was 101% (inactive). Then `CC1CCCCN1C(=O)c1cc(-c2ccccc2)on1` (configuration not stated), with 88% (inactive); and `Cc1cccc(-n2c(CCN3C(=O)c4ccccc4C3=O)nc3ccccc3c2=O)n1`, with 87% (inactive). The result for `Cc1ccc(OCCCCn2nnc3sc4c(c3c2=O)CCC(C)C4)cc1` (configuration not stated) reads 56% (inactive); that for `Cc1ccc(C(=O)NCc2ccccc2)cc1NC(=O)c1nsc2ccccc12`, 84% (inactive). `COc1ccc(CN(Cc2ccco2)c2cnc(S(C)(=O)=O)nc2C(=O)Nc2ccc(C)cc2C)cc1`: the survival is 48% (inactive).

As to `COc1ccccc1-c1ccnc2c(-c3ccc(Br)cc3)c(C)nn12`, the survival is 94% (inactive). Consider `CCOc1nc(NC(=O)NS(=O)(=O)Oc2cccc(F)c2)nc(-c2ccccc2)n1`, for which the survival is 74% (inactive).

Consider `Cc1ccc2c(c1)N(C(=O)CCC(=O)Nc1ccccc1Cl)CC(C)O2` (configuration not stated), for which the survival is 105% (inactive). On to `CCn1cc(C(=O)NCc2ccccc2)c(=O)c2cc(S(=O)(=O)N3CCc4ccccc4C3)ccc21`, for which the survival was 73% (inactive). With `CCCCN1C(=O)c2[nH]nc(-c3ccccc3O)c2C1c1ccc(OCc2ccccc2)c(OC)c1` (configuration not stated), the survival is 35% (active). On to `Cc1ccc(-n2c(SCC(N)=O)nc3c(oc4ccccc43)c2=O)cc1`, for which the survival is 69% (inactive). Take `CCOC(=O)Nc1ccc(C(=O)OC)cc1`: the survival was 75% (inactive). Then `O=C1CCC(=O)N1CNc1ccccc1`, with 85% (inactive); and `Cc1nc2c3ccccc3nc(NNC(=O)CCC(=O)O)n2n1`, with 94% (inactive).

The values above are taken from PubChem BioAssay AID463173 (ICCB-Longwood Screening Facility, Harvard Medical School, 2010).
